# In PubChem BioAssay AID720565 (National Center for Advancing Translational Sciences (NCATS), 2013):
# Inconclusive results are not listed. Calls of active or inactive are those of the source. Calls come from the whole dose curve; as a rule, active = well fitted activation curve with a large enough effect; inconclusive = small, poorly fitted or top-dose-only effect; inactive = no such curve, though single readings can be large or run the other way.
# Test: qHTS for small molecules that induce genotoxicity in ELG1 expressing cells: Confirmatory Assay for Cherry-picked Compounds; note: nearly all actives have a fitted effect of over 35% in size
# Excerpt: Cancer cells divide rapidly compared to normal cells in the body. During cell division, cancer cells need to duplicate their genome by DNA replication. The failure of genome duplication leads to cancer cells' death. Therefore, inhibitors of DNA replication could specifically kill cancer cells. Based on this concept, many chemotherapeutic agents were developed and have been used to treat cancer patients. However, there are a limited number of agents available in the clinical setting, and some of those that do exist have low efficacy and severe side effects. Therefore, if we can find the compounds that effectively block DNA replication either by directly damaging DNA or by inhibiting other cellular mechanisms, the options for cancer treatment will be broadened. We developed a quantitative high-throughput ELG1-luciferase reporter gene assay. Since the level of human ELG1 protein is enhanced in response to genetic stresses, increases in luciferase activity can be used to identify compounds that cause genetic stress. The data herein is the result of the confirmation assay against the cherry picked compounds selected from the primary qHTS (AID 504466). Activation is the desired outcome for this assay. NIH Chemical Genomics Center [NCGC] NIH Molecular Libraries Probe Centers Network [MLPCN] MLPCN Grant: MH092164 Assay Provider: Kyungjae Myung, National Human Genome Research Institute, NIH
# For genotoxicity screening, 2,000 cells/ well (5 uL volume) were dispensed into white, solid-bottom 1536-well plates using a solenoid-based dispenser. Following transfer of 23 nL compound or DMSO vehicle by a pin tool, the plates were incubated 16 hr at 37 C, 5% CO2. Five microliter of ONE-Glo reagent (Promega) was then added to each plate. The assay plates were incubated for 30 min at room temperature followed by quantification of the luciferase activity using the PerkinElmer ViewLux CCD-based plate reader.
# Potency is the fitted concentration of half-maximal effect.
row,Compound,Potency
1,C=C(C)[C@@]12OC3(c4ccccc4)O[C@@H]1[C@@H]1[C@@H]4O[C@]4(CO)[C@@H](O)[C@]4(O)C(=O)C(C)=C[C@H]4[C@@]1(O3)[C@H](C)[C@H]2OC(=O)/C=C/C=C/c1ccccc1,50 nM (active)
2,C[C@@H]1C[C@@H]2[C@H]([C@H]3C=C(COC(=O)c4ccccc4)[C@@H](O)[C@]4(O)[C@@H](O)C(OC(=O)c5ccccc5)=C[C@@]14C3=O)C2(C)C,500 nM (active)
3,O=C(CCl)c1ccc(O)c(O)c1,inactive
4,CCCCCCCCCCCCCC(=O)O[C@@H]1[C@@H](C)[C@@]2(O)[C@H](C=C(CO)C[C@]3(O)C(=O)C(C)=C[C@@H]23)[C@@H]2C(C)(C)C12OC(C)=O (some centres not stated),8.9 nM (active)
5,CC(=O)OCC1=C[C@H]2[C@@H]3C(C)(C)[C@]3(OC(=O)Cc3ccccc3)C[C@@H](C)[C@]2(O)[C@@H]2C=C(C)C(=O)[C@@]2(O)C1,396 nM (active)
6,CCCC(=O)O[C@@H]1[C@@H](C)[C@@]2(O)[C@@H](C=C(CO)C[C@]3(O)C(=O)C(C)=C[C@@H]23)[C@@H]2C(C)(C)[C@]12OC(=O)CCC,99.6 nM (active)
7,CCCSc1ccc2nc(NC(=O)OC)[nH]c2c1,8880 nM (active)
